Data on 9 compounds can be found in PubChem BioAssay (EPA / NIEHS).

Read-out in experiment [1]: Interleukin-8 (IL8), CXCL8 (gene 3576)
In words: BSK_CASM3C_IL8: BioMAP Diversity Plus: CASM3C Assay for Interleukin-8 (IL8) Biomarker Activity (AID 2283042).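 Further: IL-8 protein level quantified by ELISA.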 The following applies: primary human coronary artery smooth muscle cells; actives raise or lower the signal.

Read-out in experiment [2]: Human Leukocyte Antigen - DR isotype (HLADR), HLA-DRA (gene 3122)
In words: BSK_CASM3C_HLADR: BioMAP Diversity Plus: CASM3C Assay for Human Leukocyte Antigen - DR isotype (HLADR) Biomarker Activity (AID 2283043).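 Further: cell-surface HLA-DR protein level quantified by ELISA.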 As to conditions: primary human coronary artery smooth muscle cells; actives raise or lower the signal.

Read-out in experiment [3]: Macrophage colony-stimulating factor (MCSF), CSF1 (gene 1435)
Briefly: BSK_CASM3C_MCSF: BioMAP Diversity Plus: CASM3C Assay for Macrophage colony-stimulating factor (MCSF) Biomarker Activity (AID 2283044).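 Further: M-CSF protein amount quantified by ELISA after 24 h exposure.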 As to conditions: primary human coronary artery smooth muscle cells; actives raise or lower the signal.

Read-out in experiment [4]: Low-density lipoprotein receptor (LDLR), LDLR (gene 3949)
In words: BSK_CASM3C_LDLR: BioMAP Diversity Plus: CASM3C Assay for Low-density lipoprotein receptor (LDLR) Biomarker Activity (AID 2283045).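 Further: LDLR protein level on the cell surface quantified by ELISA.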 As to conditions: primary human coronary artery smooth muscle cells; actives raise or lower the signal.

Read-out in experiment [5]: Monocyte Chemoattractant Protein-1 (MCP1), CCL2 (gene 6347)
In words: BSK_CASM3C_MCP1: BioMAP Diversity Plus: CASM3C Assay for Monocyte Chemoattractant Protein-1 (MCP1) Biomarker Activity (AID 2283046).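 Further: MCP-1 level quantified by ELISA 24 h after dosing.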 The following applies: primary human coronary artery smooth muscle cells; actives raise or lower the signal.

The nature of experiment [6]: BSK_CASM3C_Proliferation: Cell Proliferation Assessment in the BioMAP Diversity Plus: CASM3C Assay (AID 2283047).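 Further: sulforhodamine B total protein stain as relative cell number at 560 nm; sub-confluent cells exposed 48 h before staining; fitted both ways against DMSO so gain or loss of cell number.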 The following applies: primary human coronary artery smooth muscle cells.
Read-out in experiment [7]: Monokine induced gamma interferon (MIG), CXCL9 (gene 4283)
In words: BSK_CASM3C_MIG: BioMAP Diversity Plus: CASM3C Assay for Monokine induced gamma interferon (MIG) Biomarker Activity (AID 2283048).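 Further: MIG protein level measured by ELISA.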 The following applies: primary human coronary artery smooth muscle cells; actives raise or lower the signal.

Read-out in experiment [8]: serum amyloid A (SAA), SAA1 (gene 6288)
Briefly: BSK_CASM3C_SAA: BioMAP Diversity Plus: CASM3C Assay for serum amyloid A (SAA) Biomarker Activity (AID 2283049).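 Further: SAA protein level quantified by ELISA.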 The following applies: primary human coronary artery smooth muscle cells; actives raise or lower the signal.

Experiment [9] in a line: BSK_CASM3C_SRB: Viability Assessment in the BioMAP Diversity Plus: CASM3C Assay (AID 2283050).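 Further: cells exposed to compound for 24 h.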 The following applies: primary human coronary artery smooth muscle cells.
Read-out in experiment [10]: Thrombomodulin, THBD (gene 7056)
Briefly: BSK_CASM3C_Thrombomodulin: BioMAP Diversity Plus: CASM3C Assay for Thrombomodulin Biomarker Activity (AID 2283051).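 Further: thrombomodulin protein level measured by ELISA 24 h after dosing.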 The following applies: primary human coronary artery smooth muscle cells; actives raise or lower the signal.

Read-out in experiment [11]: Tissue Factor, F3 (gene 2152)
In words: BSK_CASM3C_TissueFactor: BioMAP Diversity Plus: CASM3C Assay for Tissue Factor Biomarker Activity (AID 2283052).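 Further: cell surface tissue factor protein level read by ELISA.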 The following applies: primary human coronary artery smooth muscle cells; actives raise or lower the signal.

Read-out in experiment [12]: Interferon-gamma inducible Protein 10 (IP10), CXCL10 (gene 3627)
Briefly: BSK_hDFCGF_IP10: BioMAP Diversity Plus: hDFCGF Assay for Interferon-gamma inducible Protein 10 (IP10) Biomarker Activity (AID 2283053). The following applies: primary human foreskin fibroblasts; actives raise or lower the signal. The procedure, abridged:
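Primary human foreskin fibroblasts exposed to chemicals for 24 h. IP-10 measured by ELISA; changes fitted bidirectionally against DMSO baseline.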

Read-out in experiment [13]: Urokinase-type plasminogen activator receptor (uPAR), PLAUR (gene 5329)
In words: BSK_CASM3C_uPAR: BioMAP Diversity Plus: CASM3C Assay for Urokinase-type plasminogen activator receptor (uPAR) Biomarker Activity (AID 2283054).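 Further: cell-surface uPAR protein level quantified by ELISA.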 The following applies: primary human coronary artery smooth muscle cells; actives raise or lower the signal.

Read-out in experiment [14]: Vascular cell adhesion molecule 1 (VCAM1), VCAM1 (gene 7412)
Briefly: BSK_CASM3C_VCAM1: BioMAP Diversity Plus: CASM3C Assay for Vascular cell adhesion molecule 1 (VCAM1) Biomarker Activity (AID 2283055).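 Further: VCAM-1 protein level quantified by ELISA on the cells.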 The following applies: primary human coronary artery smooth muscle cells; actives raise or lower the signal.

Read-out in experiment [15]: Collagen III, COL3A1 (gene 1281)
Briefly: BSK_hDFCGF_CollagenIII: BioMAP Diversity Plus: hDFCGF Assay for Collagen III Biomarker Activity (AID 2283056). As to conditions: primary human foreskin fibroblasts; actives raise or lower the signal. The procedure, abridged:
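Response relative to DMSO, fitted in both directions, reflects ELISA-measured collagen III in human primary skin fibroblasts 24 h after compound addition.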

Read-out in experiment [16]: Epidermal growth factor receptor (EGFR), EGFR (gene 1956)
In words: BSK_hDFCGF_EGFR: BioMAP Diversity Plus: hDFCGF Assay for Epidermal growth factor receptor (EGFR) Biomarker Activity (AID 2283057). The following applies: primary human foreskin fibroblasts; actives raise or lower the signal. The method in brief:
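Primary human foreskin fibroblasts (hDFCGF system), sampled 24 h after dosing; EGFR quantified by ELISA. Bidirectional fit relative to DMSO baseline; SRB total-protein staining in parallel cultures for cytotoxicity.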

Read-out in experiment [17]: Interleukin-8 (IL8), CXCL8 (gene 3576)
Briefly: BSK_hDFCGF_IL8: BioMAP Diversity Plus: hDFCGF Assay for Interleukin-8 (IL8) Biomarker Activity (AID 2283058). The following applies: primary human foreskin fibroblasts; actives raise or lower the signal. The method in brief:
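Fibroblast monolayers (human foreskin, hDFCGF) received test chemical for 24 h before ELISA detection of IL-8; either increases or decreases relative to DMSO count as activity.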

Experiment [18] in a line: BSK_hDFCGF_Proliferation: Cell Proliferation Assessment in the BioMAP Diversity Plus: hDFCGF Assay (AID 2283059).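 Further: curves fitted for both rise and fall of signal versus DMSO baseline.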 The following applies: primary human foreskin fibroblasts. The procedure, abridged: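 This proliferation readout used SRB total-protein staining of human foreskin fibroblasts […], normalized to DMSO with bidirectional curve fitting.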
Read-out in experiment [19]: Macrophage colony-stimulating factor (MCSF), CSF1 (gene 1435)
Briefly: BSK_hDFCGF_MCSF: BioMAP Diversity Plus: hDFCGF Assay for Macrophage colony-stimulating factor (MCSF) Biomarker Activity (AID 2283060). The following applies: primary human foreskin fibroblasts; actives raise or lower the signal. The method in brief:
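fibroblasts (human foreskin, primary), 24 h post-dose; M-CSF by ELISA; bidirectional fit, DMSO = baseline.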

A short description of experiment [20]: BSK_hDFCGF_SRB: Viability Assessment in the BioMAP Diversity Plus: hDFCGF Assay (AID 2283061).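 Further: cells exposed to compound for 24 h before the read.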 The following applies: primary human foreskin fibroblasts. The procedure, abridged:
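SRB-based viability read on primary human skin fibroblasts at 24 h: TCA fixation, 0.1% dye, 560 nm. Gain or loss of signal is fitted against the DMSO negative control.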

Structures are written as SMILES. Activity calls are given as the source filed them. How the source made its calls: active means hit-call score of the fitted dose curve at least 0.9, where 1 is the maximum; inactive means score below 0.9.

On to `C/C=C/C=C/C(=O)O`, for which the outcome in experiment [1], in experiment [2], in experiment [3], in experiment [4], in experiment [5] and in [6] was inactive. Also, the result in [7], in experiment [8], in [9], in experiment [10], in experiment [11] and in [12] was inactive. Further, the result in experiment [13], in [14], in [15], in experiment [16], in experiment [17] and in [18] was inactive. In addition, the outcome in experiment [19] and in experiment [20] was inactive.
Turning to `C=CCc1ccc(OC)c(OC)c1`, the outcome in experiment [1], in [2], in [3], in experiment [4], in experiment [5] and in [6] was inactive. In addition, the result in experiment [7], in experiment [8], in experiment [9], in [10], in [11] and in experiment [12] was inactive. The outcome in experiment [13], in [14], in experiment [15], in [16], in [17] and in [18] was inactive. For the same compound, the outcome in experiment [19] and in experiment [20] was inactive.
`OCC(CO)n1cnc(-c2ccc(F)cc2)c1-c1ccnc(Oc2ccccc2)n1`: the result in experiment [1], in experiment [4], in experiment [5], in [6], in experiment [7] and in experiment [8] was inactive. The outcome in experiment [9], in experiment [10], in experiment [11], in experiment [12], in [13] and in experiment [15] was inactive. Further, the outcome in experiment [16], in experiment [17], in experiment [18] and in [20] was inactive. Also, the AC50 is 0.408 µM (active) in experiment [2], 0.759 µM (active) in experiment [3], 2.33 µM (active) in experiment [14] and 0.148 µM (active) in experiment [19].
As to `O=C(O)c1cccnc1`, the outcome in experiment [1], in [2], in experiment [3], in experiment [4], in [5] and in experiment [6] was inactive. The result in [7], in experiment [8], in experiment [9], in experiment [10], in experiment [11] and in [12] was inactive. Further, the result in experiment [13], in experiment [14], in experiment [15], in experiment [16], in experiment [17] and in experiment [18] was inactive. For the same compound, the outcome in experiment [19] and in [20] was inactive.
Regarding `CN(C)CCCN1c2ccccc2Sc2ccc(Cl)cc21`, the outcome in experiment [1], in [7], in experiment [8], in [11] and in experiment [14] was inactive. Moreover, the half-maximal activity concentration (AC50) in experiment [2] was 27.7 µM (active); in experiment [3], 11.2 µM (active); in [4], 5.41 µM (active); in experiment [5], 20 µM (active); in experiment [6], 28 µM (active); in experiment [9] it was 28.5 µM (active). The concentration at half-maximal activity (AC50) in experiment [10] is 15 µM (active); in [12], 26.1 µM (active); in [13] it was 20 µM (active); in experiment [17], 31.4 µM (active); in [18] it was 16.6 µM (active); in [19], 22.1 µM (active). In experiment [20], the AC50 is 31.9 µM (active).
With `O=C1OC(c2ccc(O)cc2)(c2ccc(O)cc2)c2ccccc21`, the result in [2], in experiment [3], in experiment [4], in experiment [5], in experiment [7] and in experiment [8] was inactive. In addition, the result in experiment [9], in experiment [10], in [11], in experiment [12], in experiment [13] and in experiment [14] was inactive. For the same compound, the outcome in [17], in experiment [19] and in [20] was inactive. Also, the concentration at half-maximal activity (AC50) in experiment [6] is 28.2 µM (active); in experiment [15], 30.2 µM (active); in experiment [16], 20 µM (active); in [18] it was 28 µM (active).
As for `Oc1ccc(O)cc1`, the result in [1], in experiment [4], in experiment [5], in [7], in experiment [8] and in [9] was inactive. Besides, the result in experiment [11], in experiment [13] and in experiment [16] was inactive. The half-maximal activity concentration (AC50) in [2] was 9.58 µM (active); in experiment [3], 15.1 µM (active); in experiment [6] it was 25.7 µM (active); in experiment [10], 10.7 µM (active); in [12], 20.6 µM (active); in [14], 9.44 µM (active). For the same compound, the AC50 in [15] is 20 µM (active); in experiment [17], 31.5 µM (active); in experiment [18], 0.465 µM (active); in experiment [19], 11.6 µM (active); in experiment [20], 12 µM (active).
As for `CCCC[C@H]1CN(CC2CCOCC2)C(=O)OC12CCN(C1(C)CCN(C(=O)c3c(C)ncnc3C)CC1)CC2`, the outcome in experiment [1], in experiment [2], in experiment [3], in experiment [4], in experiment [5] and in experiment [6] was inactive. The result in [7], in experiment [8], in experiment [9], in experiment [10], in experiment [11] and in experiment [12] was inactive. Besides, the result in experiment [13], in experiment [14], in experiment [15], in experiment [16], in [17] and in experiment [18] was inactive. Besides, the outcome in experiment [19] and in experiment [20] was inactive.
As for `CCCCCCC(C=O)=Cc1ccccc1`, the outcome in [1], in experiment [2], in experiment [3], in experiment [4], in experiment [5] and in experiment [7] was inactive. Also, the result in experiment [8], in experiment [9], in [10], in experiment [11], in [13] and in experiment [14] was inactive. Besides, the result in experiment [16], in experiment [17] and in experiment [19] was inactive. For the same compound, the AC50 was 30.9 µM (active) in [6]; 32.6 µM (active) in experiment [12]; 30.1 µM (active) in [15]; 28.9 µM (active) in [18]; 31.5 µM (active) in experiment [20].

In general, AC50 refers to the concentration at which the activity in the assay is half-maximal.
